The whole screen tested about 330,000 compounds, of which about 2,600 (0.79%) were called active. This is one part of a sample in which actives are shown more often than they occur. Values without a mark were called inactive.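 Rule for the calls: active = mean ATP rescue above about 67%, or every replicate alone reaching that limit (limit read from the data, passing the limit was not always enough); inconclusive = no clear call, values can overlap the other calls; inactive = mean under the limit and some replicate under it.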
Experiment: protection of differentiated C2C12 cells from simvastatin – single point, plate reader, primary screen (AID 602340);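 note: myotubes were challenged with 10 µM simvastatin during compound exposure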
Settings: C2C12 myotubes + simvastatin, ATP luminescence, 48 h; at 7.49 µM; stronger effect = higher value; scaled: DMSO 0, geranylgeraniol control 100

| Compound | rescue of ATP level |
| --- | --- |
| CCOc1ccc(Nc2nc(Cc3nnc(SCC(=O)NC4CCCC4)n3C)cs2)cc1 | 33.9% |
| CN1[C@@H]2c3ccc(C4=CCCCC4)c(=O)n3C[C@H]1[C@H](CO)[C@H]2C(=O)NCc1ccc(F)cc1 | 12.7% |
| CS(=O)(=O)Nc1ccc2c(c1)[C@H]1C[C@H](CC(=O)NCc3ccc(Cl)cc3)O[C@@H](CO)[C@H]1O2 | -4.85% |
| Cc1cc(C)cc(NS(=O)(=O)Cc2ccccc2)c1 | 1.96% |
| O=C(C[C@H]1C=C[C@@H](NC(=O)C2CCOCC2)[C@@H](CO)O1)NCC1CCCCC1 | -2.92% |
| C[C@@H]1CCCCO[C@@H](CN(C)S(C)(=O)=O)[C@@H](C)CN([C@@H](C)CO)C(=O)c2cc(NS(=O)(=O)c3ccc(Cl)cc3)ccc2O1 | 7.9% |
| COc1ccc(NC(=O)N(C)C[C@H]2Oc3c(NC(=O)Nc4cccc5ccccc45)cccc3C(=O)N([C@H](C)CO)C[C@@H]2C)cc1 | 75.6% (active) |
| CCCNC(=O)N1C[C@H](C)[C@@H](OC)CN(C)C(=O)c2ccc(NS(C)(=O)=O)cc2OC[C@@H]1C | -0.593% |
| CCCS(=O)(=O)N1CCCC(C(=O)N2CCN(c3ccccc3)CC2)C1 (stereo not drawn) | 103% (active) |
| C[C@H]1CN([C@@H](C)CO)C(=O)c2c(c3ccccc3n2C)-c2ccccc2CO[C@H]1CN(C)C(=O)Nc1ccc(F)cc1 | 19.1% |
| C/C=C/c1ccc2c(c1)O[C@H](CN(C)C(=O)C1CCCCC1)[C@@H](C)CN([C@@H](C)CO)S2(=O)=O | 2.75% |
| C[C@@H]1CN([C@H](C)CO)C(=O)c2cccc(NS(=O)(=O)c3ccc(Cl)cc3)c2O[C@H]1CN(C)C(=O)NC1CCCCC1 | 36.6% |
| Cc1cc2nc(C)n(CCCNC(=O)Nc3ccccc3)c2cc1C | 93.8% (active) |
| CO[C@@H]1CN(C)C(=O)c2ccc(NC(=O)C3CC3)cc2OC[C@@H](C)N(Cc2ccncc2)C[C@@H]1C | 6.35% |
| C/C(=N/NC(=O)c1cc(Cl)ccc1O)C12CC3CC(CC(C3)C1)C2 | 173% (active) |
| O=C(NCC[C@@H]1CC[C@H](NC(=O)C2CCCCC2)[C@@H](CO)O1)Nc1ccc(Cl)cc1 | -9.47% |
| COc1ccc(C2CC(=O)Nc3sc(=N)c4c(N)c(C#N)c(N)nc4c32)cc1OC (stereo not drawn) | -2.72% |
| Cc1noc(C)c1NC(=O)N[C@H]1CC[C@H](CC(=O)N2CCCCC2)O[C@@H]1CO | 0.234% |
| CO[C@@H]1CN(C)C(=O)c2cc(NC(=O)NC(C)C)ccc2OC[C@@H](C)N(CC2CC2)C[C@@H]1C | 3.47% |

| Compound | rescue of ATP level |
| --- | --- |
| Cc1ccc(S(=O)(=O)N2[C@@H](c3ccccc3F)C(C(=O)O)=CC[C@H]2c2ccc(Cl)cc2)cc1 | 21.4% |
| CCC(=O)Nc1ccc2c(c1)C(=O)N(C)C[C@@H](OC)[C@@H](C)CN(Cc1ccccc1F)[C@H](C)CO2 | 10.8% |
| CCOc1ccc(CCNC(=O)Nc2ccccc2)cc1OCC | 1.69% |
| CCOC(=O)CN1CC23C=CC(O2)C(C(=O)Nc2ccc(F)cc2)C3C1=O (stereo not drawn) | 97% (active) |
| CO[C@@H]1CN(C)C(=O)c2ccc(NC(=O)NC(C)C)cc2OC[C@H](C)N(Cc2ccc(-c3ccccn3)cc2)C[C@H]1C | 16.4% |
| Cc1noc(C)c1NC(=O)N(C)C[C@H]1Oc2ccc(NC(=O)Cn3cnnn3)cc2CC(=O)N([C@H](C)CO)C[C@@H]1C | 3.98% |
| CC(C)NC(=O)Nc1ccc2c(c1)CC(=O)N([C@@H](C)CO)C[C@@H](C)[C@@H](CN(C)S(=O)(=O)c1ccccc1)O2 | -17% |
| O=C(C[C@@H]1CC[C@@H]2[C@H](COC[C@H](O)CN2CC2CCOCC2)O1)NCC1CCCCC1 | 1.6% |
| CNC(=O)C[C@H]1CC[C@@H]2[C@H](COc3ccc(NC(=O)Nc4cccc(F)c4)cc3C(=O)N2C)O1 | -6.73% |
| CCCC#Cc1ccc2c(c1)O[C@@H](CN(C)CC1CC1)[C@@H](C)CN([C@H](C)CO)S2(=O)=O | 33.5% |
| CCOC(=O)c1c(-c2ccccc2)oc2ccc(OCC(N)=O)cc12 | -0.453% |
| C[C@@H]1CN([C@@H](C)CO)C(=O)Cc2cc(NC(=O)CCCCCC(=O)Nc3ccccc3N)ccc2O[C@H]1CN(C)C(=O)Nc1ccc(C(F)(F)F)cc1 | -13.1% |
| COc1ccc(S(=O)(=O)N2CC[C@H]3[C@@H](CO)N(C)c4ccc(C#Cc5ccccc5OC)cc4[C@H]32)cc1 | 36% |
| CC(=O)C1=C(O)C(=O)N(c2ccc(S(N)(=O)=O)cc2)C1c1ccccc1F (stereo not drawn) | 106% (active) |
| O=C(O)C1CC=C(Cl)CC1C(=O)NCc1ccccc1 (stereo not drawn) | -8.07% |
| CC(C)NC(=O)N1[C@H](CO)[C@@H]2c3ccccc3N(C(=O)c3ccccc3F)C[C@@H]21 | 6.22% |
| COc1ccc(NC(=O)c2cc(-c3cc(OC)c(OC)c(OC)c3)nc3ccccc23)c(OC)c1 | -9.57% |
| CCOc1ccc(NC(=O)c2ccc(NC(=O)COC(=O)c3ccc(NC(=O)CC#N)cc3)cc2)cc1 | -8.99% |
| CCCNC(=O)N(C)C[C@H]1Oc2cc(C#CC(C)(C)O)ccc2S(=O)(=O)N([C@H](C)CO)C[C@@H]1C | 1.69% |

— PubChem BioAssay AID602340 (Broad Institute, 2012)
